Key:
Assay in all cases: PBM binding z-score (relative to random genomic background probes); higher = stronger binding; sequences stand for … in GC…GCGATTGACAGCGTAGAATGAAGG
[1] = test system: PPARg:RXRa DBDmut IVT, anti-RXR (DBD mutation: RXRa K156A/R161A, NR concentration 270 nM, RXRa partner concentration 90 nM)
Summary of the method: (§1)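 Binding z-scores were set against random background probes. The data came from custom Agilent 4×180K protein-binding microarrays carrying double-stranded probes with 34-nt variable regions, incubated 1 h with ligand-free nuclear receptor dimers. Partner-specific antibodies detected binding, and scanned fluorescence was regression-normalized.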

[2] = test system: PPARg:RXRa IVT, anti-PPARg (NR concentration 270 nM, RXRa partner concentration 90 nM)
Summary of the method: as §1

[3] = test system: PPARg DBDmut:RXRa IVT, anti-PPARg (DBD mutation: PPARg1 K132A/R137A, NR concentration 270 nM, RXRa partner concentration 90 nM)
Summary of the method: as §1

[4] = test system: PPARg DBDmut IVT, anti-PPARg (DBD mutation: PPARg1 K132A/R137A, NR concentration 270 nM)
Summary of the method: as §1

[5] = test system: PPARg homodimer (NR concentration 180 nM)
Summary of the method: as §1

[6] = test system: PXR:RXRa (NR concentration 270 nM, RXRa partner concentration 90 nM)
Summary of the method: as §1

[7] = test system: PXR homodimer (NR concentration 270 nM)
Summary of the method: as §1

[8] = test system: RARa:RXR (NR concentration 270 nM, RXRa partner concentration 90 nM)
Summary of the method: as §1

[9] = test system: RARa homodimer (NR concentration 270 nM)
Summary of the method: as §1

[10] = test system: RARb:RXRa (NR concentration 270 nM, RXRa partner concentration 90 nM)
Summary of the method: as §1

[11] = test system: RARb homodimer (NR concentration 270 nM)
Summary of the method: as §1

[12] = test system: RARg:RXRa (NR concentration 270 nM, RXRa partner concentration 90 nM)
Summary of the method: as §1

[13] = test system: RARg homodimer (NR concentration 270 nM)
Summary of the method: as §1

[14] = test system: RXRa DBDmut IVT, anti-RXR (DBD mutation: RXRa K156A/R161A, NR concentration 90 nM)
Summary of the method: as §1

[15] = test system: RXRa homodimer (NR concentration 180 nM)
Summary of the method: as §1

[16] = test system: THRa:RXRa (NR concentration 90 nM, RXRa partner concentration 90 nM)
Summary of the method: as §1

[17] = test system: THRa homodimer (NR concentration 90 nM)
Summary of the method: as §1

[18] = test system: VDR:RXRa (NR concentration 270 nM, RXRa partner concentration 90 nM)
Summary of the method: as §1

[19] = test system: VDR homodimer (NR concentration 270 nM)
Summary of the method: as §1

Sequence | PBM binding z-score [1] | PBM binding z-score [2] | PBM binding z-score [3] | PBM binding z-score [4] | PBM binding z-score [5] | PBM binding z-score [6] | PBM binding z-score [7] | PBM binding z-score [8] | PBM binding z-score [9] | PBM binding z-score [10] | PBM binding z-score [11] | PBM binding z-score [12] | PBM binding z-score [13] | PBM binding z-score [14] | PBM binding z-score [15] | PBM binding z-score [16] | PBM binding z-score [17] | PBM binding z-score [18] | PBM binding z-score [19]
TCAGATAGGTGAAGGTAACTCAGGTACGCAGTCG | 3.31 | 1.87 | 0.193 | -0.0331 | 0.849 | 0.435 | 0.291 | 0.668 | 0.648 | 1.1 | 0.689 | 0.578 | 0.814 | 1.22 | 1.08 | 1.17 | 0.217 | 0.796 | 0.382
TTTATTAGTTGAAGGGCAACCGACGAGTCCGTTT | 0.976 | 0.967 | 0.878 | 1.23 | 1.41 | 0.818 | 1.45 | 0.575 | 1.48 | 1.68 | 1.42 | 0.781 | 0.783 | 0.859 | 0.628 | 0.408 | 0.198 | 1.17 | 1.91
CGTCAAAGTTCAACTAAGGTATCGTAAAGCACGC | 0.0447 | 1.92 | 1.2 | 0.78 | 3.06 | 5.09 | 3.7 | 4.2 | 2.1 | 5.24 | 4.26 | 5.92 | 6.75 | 4.68 | 5.21 | 4.92 | 0.41 | 4.28 | 4.04
CCTTACGGGCCACTGACAGGTTATAGCATTTGGA | 0.882 | 0.315 | -0.753 | -0.329 | 0.129 | -0.136 | -0.0803 | 0.247 | 0.161 | 0.69 | 0.8 | 0.731 | 0.737 | -0.085 | 0.326 | 0.0187 | -0.159 | -0.202 | -0.034
TCATATAGGTCATACAGGTGAAAGTCGGCATCTA | 6.93 | 6.78 | 2.18 | 2.34 | 2.69 | 3.62 | 1.06 | 4.44 | 2.39 | 4.2 | 3.8 | 5.21 | 5.03 | 2.68 | 5.27 | 3.42 | 0.973 | 5.01 | 1.81
GCTGCTAGGTCAACTGATGGTCAGCTATAGCTCG | 5.21 | 4.3 | -0.479 | -0.34 | 1.51 | 1.3 | -0.342 | 2.91 | 0.342 | 4.31 | 3.72 | 5.34 | 5.69 | 1.79 | 3.41 | 3.03 | 1.11 | 1.82 | -0.0243
TCAGACCGGTGAAGGTAACTCAGGTACGCAGTCG | 1.9 | 0.032 | -0.824 | -0.847 | -0.31 | 0.238 | -0.147 | 0.303 | -0.254 | 0.335 | 0.271 | 0.022 | -0.104 | 0.832 | 0.506 | 1.29 | -0.0547 | 0.501 | 0.152
ACTAGTTGGTCAGCTGAGGTCGCACACAATTCGG | 1.03 | 1.57 | 0.582 | 0.333 | 0.559 | 3.02 | 0.134 | 1.79 | -0.0842 | 1.91 | 2.35 | 1.52 | 1.76 | 0.828 | 1.46 | 4.25 | 2.58 | 2.2 | 1.32
TATACAGGGTCAGAGGCCAGAGTACGAATGTCGA | 1.65 | 3.65 | 2.26 | 1.28 | 2.24 | 2.83 | 0.79 | 3.74 | 1.13 | 3.72 | 3.01 | 4.21 | 4.27 | 1.39 | 4.32 | 2.74 | 0.817 | 3.24 | 2.2
TCTTGTAGATCAATAGAGGTTTAGAAAGTGCGCT | 1.65 | 0.249 | 0.996 | 0.224 | -0.539 | 0.49 | -0.0138 | 0.588 | 0.0314 | -0.311 | -0.294 | -0.0286 | -0.308 | 0.603 | 0.0167 | 0.294 | -0.767 | 0.618 | 0.0472
CCTCGGAAGACAACAGGAGGTCAGAGCTGCCAGA | -0.389 | -0.416 | -0.399 | -1.87 | 1.38 | 1.62 | 0.458 | 2.01 | 0.559 | 1.81 | 2.77 | 1.94 | 1.99 | -0.3 | 1.69 | 2.04 | 0.668 | 1.5 | 1.28
CCTTACGGGTCACTCCAGGTTAGAGCATCGGAGT | 2.67 | 3.37 | -0.182 | -0.0184 | 1.58 | 4.28 | 0.36 | 3.52 | 0.0194 | 3.64 | 3.08 | 4.43 | 4.37 | 1.55 | 4.07 | 4.81 | 0.277 | 3.65 | 1.18
CATACTGGGCCATCAGGTCATTGATATCAACGTT | 4.24 | 4.71 | 0.816 | 1.18 | 1.3 | 1.99 | 0.876 | 2.16 | 0.345 | 2.25 | 2.78 | 2.53 | 2.08 | 0.904 | 1.61 | 3.29 | 3.27 | 2.28 | 2.38
ATCTCTAGGTAAAGATAGTTGAGTGAATGCAAAT | 2.14 | 1.82 | 1.87 | 0.639 | 0.295 | 0.221 | 0.497 | 0.592 | 1.46 | -0.0235 | -0.216 | 0.504 | 0.43 | 0.115 | 0.0675 | 0.495 | 0.0736 | 0.375 | 0.275
CAAACTAGGCCAAGAGGTCAAAGTCCGCTTCCCG | 6.71 | 6.57 | 1.38 | 0.62 | 2.87 | 5.62 | 1.75 | 6.34 | 1.51 | 4.2 | 4.79 | 5.84 | 5.21 | 2.07 | 6.52 | 3.75 | 1.81 | 4.94 | 3.94
